Assay outcomes as filed in PubChem.
Efflux pump mplx – inhibitors of Candida antifungal efflux pumps expressed in yeast; S. cerevisiae Candida pump triplex, Nile Red efflux; inhibition, % at 10 µM; hit rate 0.44% among 330,000; AID 485275;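 active means plate passing quality check with inhibition over a set limit, or well fluorescence over plate mean plus 4 SD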;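 further: Nile Red retained in pooled yeast measured as flow cytometry median fluorescence; 0% = buffer negative control and 100% = Enniatin B positive control; higher means more Nile Red kept so more efflux inhibition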
VLA-4 inh – inhibition in a human VLA-4 binding assay. P13612. VLA-4 expressing cells, ligand binding flow cytometry. inhibition, % (about 7 µM as worked out from the volumes in the protocol). hit rate 0.2% among 330,000; in the data active means inhibition above about 50%
A1 inh – inhibitors of the anti-apoptotic protein A1, read as caspase activation; MEF A1-2A-BIM cells, Caspase-Glo 3/7 luminescence, 3 h; percent of clofoctol response, vehicle zero; caspase activation, % (test concentration not listed); hit rate 0.066% among 330,000; AID 2462;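 active means over half of replicate activation scores above 10%, or exactly half above 10 with the replicate mean above 10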
ALR H2O2 inh – inhibitors of human sulfhydryl oxidase ALR | P55789 | hit rate 3.8% among 290,000 | AID 485317 | inhibition, % (concentration not given with the values) | purified ALR, DTT oxidation, H2O2 HRP-luminol luminescence;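 active means mean replicate inhibition above about 79%, with every replicate also reaching it, limit read from the data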
Mot1-301 SUMO – inhibitors of SUMOylation pathway: yeast Mot1-301 growth rescue. S. cerevisiae Mot1-301 growth rescue, ATP luminescence, 38.5C; percent above DMSO median, 100 means doubled. growth rescue, % at 18.8 µM. hit rate 1% among 320,000. AID 2716;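 active means every valid replicate shows activation above 250% relative to neutral control wells; inactive means the rest, any valid replicate at or below 250%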;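 further: OY570 slx delta 5 strain wells were the positive control but not used for scaling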
AHR act – activators of human aryl hydrocarbon receptor; hit rate 2.5% among 320,000; AID 2796; AHR-responsive luciferase reporter cells, luminescence; P35869; activation, % at 5 µM; in the data active means activation above about 47%;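 further: 0% = vehicle wells and 100% = reference agonist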
Target sequence (P35869 whole entry, looked up): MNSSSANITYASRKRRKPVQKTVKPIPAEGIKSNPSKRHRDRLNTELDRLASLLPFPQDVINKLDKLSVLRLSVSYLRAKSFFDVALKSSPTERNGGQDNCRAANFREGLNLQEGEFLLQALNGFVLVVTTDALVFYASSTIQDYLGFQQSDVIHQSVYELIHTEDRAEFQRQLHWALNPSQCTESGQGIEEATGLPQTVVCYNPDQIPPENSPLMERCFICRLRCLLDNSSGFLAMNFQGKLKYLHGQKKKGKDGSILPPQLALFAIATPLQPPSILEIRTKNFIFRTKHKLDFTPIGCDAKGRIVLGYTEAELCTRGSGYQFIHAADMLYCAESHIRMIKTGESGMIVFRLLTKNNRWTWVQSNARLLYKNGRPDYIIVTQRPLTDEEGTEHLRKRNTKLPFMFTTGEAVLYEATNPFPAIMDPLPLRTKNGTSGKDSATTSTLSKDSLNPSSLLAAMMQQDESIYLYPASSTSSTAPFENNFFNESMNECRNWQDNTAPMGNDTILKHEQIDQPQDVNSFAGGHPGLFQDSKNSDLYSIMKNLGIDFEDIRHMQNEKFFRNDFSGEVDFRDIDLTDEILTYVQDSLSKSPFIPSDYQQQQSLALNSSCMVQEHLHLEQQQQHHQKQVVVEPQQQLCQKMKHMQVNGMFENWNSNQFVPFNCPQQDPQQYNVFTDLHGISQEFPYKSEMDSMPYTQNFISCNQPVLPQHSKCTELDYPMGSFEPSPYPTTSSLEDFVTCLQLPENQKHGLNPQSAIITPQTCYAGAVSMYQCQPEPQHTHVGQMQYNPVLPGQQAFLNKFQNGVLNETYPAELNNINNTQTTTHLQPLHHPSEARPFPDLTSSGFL
* = called active by the depositor; . = not tested or not shown. Sampled rows, rich in hits. Any-hit rate of the full collection: about 7.2%.

SMILES | Efflux pump mplx | VLA-4 inh | A1 inh | ALR H2O2 inh | Mot1-301 SUMO | AHR act
Cc1ccc(N2C(=O)SC(N(CC(=O)O)c3cccc(C)c3)C2=O)cc1 (stereo not drawn) | 0 | 3 | 0 | 99* | 0 | 5
COc1ccccc1Nc1c2c(nc3ccc(N)cc13)CCCC2 | 0 | 6 | -1 | 99* | -18 | 8
CCOC(=O)C1=C(c2ccccc2)N=C2SCC(=O)N2C1c1cccc(OC)c1 (stereo not drawn) | 0 | 4 | 0 | 10 | 3 | 2
S=c1nc[nH]c2c1[nH]c1ccccc12 | 0 | 14 | 0 | 98* | 8 | 44
Clc1ccccc1CN1CCN(/N=C/C=C/c2ccco2)CC1 | 0 | 13 | 0 | 5 | 89 | -2
COc1ccc2nc(NC(=O)CSc3ccccc3)sc2c1 | 0 | 12 | -2 | -48 | 0 | 11
COc1ccc(N2CCN(C(=O)[C@H](Cc3c[nH]c4ccccc34)NC(C)=O)CC2)cc1 | 0 | -1 | -1 | 98* | -5 | 0
CN(C)c1ccc(CN(CC2CCCO2)C(=O)c2cccs2)cc1 (stereo not drawn) | 0 | 19 | -1 | 92* | -5 | 8
CCOC(=O)Cc1csc(SCC(=O)N2CCN(c3ccc(OC)cc3)CC2)n1 | 0 | 4 | -1 | 87* | 11 | 1
CCc1ccc(OCC(=O)NC(=S)Nc2ccc(F)cc2)c(Br)c1 | 0 | 16 | 0 | -1 | 11 | 0
Cc1cc(OC(=O)CNC(=O)OC(C)(C)C)c2c(C)cc(=O)oc2c1 | 0 | 7 | 0 | 91* | 289 | 2
CCc1cc[n+](C2=C([O-])c3ccccc3C(=O)/C2=N\S(=O)(=O)c2cccs2)cc1 | 0 | -96 | 0 | -16 | -17 | 68*
CCOC(=O)Cn1c(-c2ccccc2)nc2ccccc2c1=O | 0 | 5 | 0 | 1 | -7 | 16
Cc1cc(NS(=O)(=O)c2cc(Cl)sc2Cl)no1 | 0 | -7 | -1 | 30 | -6 | 2
CC1=CC(=O)C=C(C)C1=NOC(=O)/C=C\c1ccccc1 | 0 | 6 | 1 | 98* | -17 | 5
O=C(NNc1nc2ccccc2s1)c1ccc(F)cc1 | 0 | 0 | -1 | . | -14 | 54*
O=C(NCCSc1c[nH]c2ccccc12)C1CC1 | 0 | -6 | 0 | 98* | 9 | 3
CC(=O)NNC(=O)c1[nH]c2ccc(Cl)cc2c1-c1ccccc1 | 0 | 23 | 0 | 44 | 11 | 9
Cc1cc(-c2nsc(=O)o2)c(S(C)(=O)=O)s1 | 0 | -4 | 1 | 99* | -18 | -4
Nc1ccc(-c2cnc3ccccc3n2)cc1 | 0 | 1 | -8 | -7 | 6 | 1
Cc1ccc(-c2nc(NCc3ccco3)n(C(=O)c3ccco3)n2)cc1 | 0 | -5 | 0 | . | 3 | 15
Cc1cc(NC(=O)COC(=O)[C@@H](NS(=O)(=O)c2ccc(Br)cc2)C(C)C)no1 | 0 | -1 | 0 | . | 38 | 2
Cc1ccccc1/C=C/C(=O)c1ccc([N+](=O)[O-])o1 | 0 | 12 | 11* | -6 | 233 | -1
CC(=O)CCCCn1cnc2c1c(=O)n(C)c(=O)n2C | 0 | -5 | -1 | -7 | 18 | -4
COc1ccc(-c2cn[nH]c2N)cc1OC | 0 | -7 | -1 | 99* | -7 | 1
SMILES | Efflux pump mplx | VLA-4 inh | A1 inh | ALR H2O2 inh | Mot1-301 SUMO | AHR act
O=C1c2ccccc2C(=O)N1CCCCN(C(=O)c1cccc([N+](=O)[O-])c1)c1ccc(Cl)cc1 | 0 | 0 | 0 | -2 | 118 | 72*
Cc1sc(NC(=O)c2cc(-c3ccc(Cl)cc3)nc3ccccc23)c(C(N)=O)c1C | 0 | -12 | 0 | -1 | -6 | 23
Cc1cc(C)c2cc(C(=O)Nc3ccc(C)c(F)c3)[nH]c2c1 | 0 | -18 | 1 | -8 | 340* | .
Cc1ccc(-c2c[n+](CC(=O)Nc3c(C)cccc3C)c3n2CCC3)cc1 | 0 | 8 | -1 | -2 | -7 | -4
CN(C)CCCn1c2c(c(SCC(=O)Nc3nccs3)nc1=O)CCC2 | 0 | 15 | 0 | 99* | 2 | 3
Cc1ccnc(NC(=O)c2ccc(OCC3CCCO3)cc2)c1 (stereo not drawn) | 0 | -3 | -9 | 6 | 116 | -6
O=C(NCCc1cccc(C(F)(F)F)c1)C1CCC(=O)N(Cc2ccc(Cl)cc2)C1 (stereo not drawn) | -5 | -1 | -1 | -1 | -8 | 3
CC(=O)Nc1nc(-c2ccccc2)nc(-c2ccccc2OC(C)=O)n1 | 0 | 11 | -1 | 8 | 62 | 75*
O=C(Nc1nc2ccccc2s1)c1cc2c(s1)-c1ccccc1OC2 | 0 | -3 | -1 | -4 | 171 | 12
Cc1ccccc1CNC(=O)C(=O)NCCC1CCCCN1S(=O)(=O)c1ccccc1 (stereo not drawn) | 0 | 1 | 0 | -47 | 186 | 1
CN1C=CC=C/C1=C1/SC(=S)N(Cc2ccccc2)C1=O | 0 | 9 | 1 | 99* | 9 | 6
Brc1ccc(CSc2nnc(-c3cnccn3)n2Cc2ccco2)cc1 | 0 | 7 | 0 | 6 | -7 | 6
O=C(Nc1nc2cc3c(cc2s1)OCO3)C1CCCCC1 | 0 | -8 | 0 | 2 | 71 | 27
Cc1ccc(S(=O)(=O)N(C)CC(=O)Nc2ccccc2N2CCCC2)cc1 | 0 | 11 | 0 | 83* | -1 | 2
O=C(NCCCn1ccnc1)c1sc2cccc(F)c2c1Cl | 1 | -5 | 0 | -3 | -9 | 78*
O=[N+]([O-])c1ccc(N2CCN(c3ccc(F)cc3)CC2)nc1 | 0 | -6 | 2 | -2 | 8 | -5
CCn1c(=O)c(C(=O)NCc2cccnc2)c(O)c2ccccc21 | 0 | 0 | 1 | . | 18 | 56*
CCOc1ccccc1OCCC(=O)OCC(=O)Nc1c(C)nn(-c2ccccc2)c1C | 0 | -1 | 0 | 5 | 13 | 0
COc1ccc(Nc2nccc3c2nnn3C)cc1 | 0 | 19 | -1 | -31 | 14 | 62*
CCn1nc(NC(=O)c2ccncc2)c2cc3cc(C)ccc3nc21 | 0 | -7 | 0 | -29 | -8 | 62*
CCOC(=O)C1CCCN(C(=O)CN2C(=O)NC(C)(c3ccc4ccccc4c3)C2=O)C1 (stereo not drawn) | 0 | -7 | -1 | 1 | -6 | 5
Cc1ccc(/C=N/Nc2nc(C(C)(C)C)cs2)o1 | 0 | 0 | 0 | 2 | 3 | 50*
CCCOc1ccc(N2C(=O)CC(N3CCN(c4ccccc4F)CC3)C2=O)cc1 (stereo not drawn) | 0 | -2 | 0 | -3 | 30 | 0
